PubChem BioAssay (NCI)
Values joined by “and” are separate entries in the source; they are usually repeats but may differ in a detail not shown here. Equal entries are not always repeated. The panel holds about 83,000 compounds, 20% with a hit somewhere; the sample as a whole holds those more often.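 Cell lines were cultured in 96-well plates, exposed to a single compound concentration, and assessed for percent growth 48 hours later.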 Active and inactive are the calls of the source. How the source made its calls: active means growth percent below 10; inactive means the rest.

Test system: MDA-MB-468 breast
Test: NCI-60 one-dose screen, 48 h (100 = growth as untreated, 0 = no growth, -100 = all killed)
Details: 10 µM unless noted

## CCN(CC)CCCNc1ccc(Nc2ccc(OC)cc2)cc1
  growth: 78.8% (inactive)

## COc1ccc(/C=C/C(=O)Nc2cccnc2Nc2ccc(F)cc2)cc1
  growth: 84% (inactive)

## Cn1cc2c(=O)nc3c(-c4nc5ccccc5[nH]4)n[nH]n3c2n1
  growth: 83.3% (inactive)

## O=C1C(OCCOc2ccccc2)=C(OCCOc2ccccc2)C(=O)c2ccccc21
  growth: 72.9% (inactive)

## O=C(Nc1cccc(-n2cc(-c3ccncc3)c(-c3ccc(Cl)c(O)c3)n2)c1)c1ccccc1
  growth: 64.1% (inactive)

## C=C1c2nc3ccccc3n2C=C(c2cccc(Cl)c2)N1Cc1ccc(OC)cc1
  growth: 32% (inactive)

## CCC1=C[C@]2(C3CC(=O)N(c4ccccc4)C3=O)CC(C(C)(C)C)C[C@@H]2[C@@H]2C(=O)N(c3ccccc3)C(=O)[C@H]12 (stereo partly specified)
  growth: 90.2% (inactive)

## CCN(CC)c1ccc2c(c1)Oc1nc(N)c(C#N)c(N)c1C2Sc1ccc(OC)cc1 (stereo unspecified)
  growth: -35.3% (active)

## O=C1/C(=C/c2ccccc2[N+](=O)[O-])Cc2ccccc21
  growth: -46.2% (active) and -17.9% (active)

## CC(C)(O)c1cncc(-c2ccc3ncnc(NCc4ccccc4)c3c2)c1
  growth: 64.8% (inactive)

## CN(C)c1ccc2nc3ccc(=[N+](C)C)cc-3sc2c1
  growth: -31.5% (active) and -9.26% (active) and -4.98% (active)

## O=C(Nc1nc2ccc(C(F)(F)F)cc2s1)c1cc(Cl)ccc1O
  growth: -1.49% (active)

## Cc1ccc(NC(=O)Cn2nncc2CN2C(=O)CSC2=O)cc1C
  growth: 95.5% (inactive)

## O=C(CSc1nccc(Nc2ccc(S(=O)(=O)Nc3nccs3)cc2)n1)c1ccc(C(F)(F)F)cc1
  growth: 97% (inactive)

## COc1ccc(Nc2cc(Cl)ccc2C(=O)O)cn1
  growth: 95.8% (inactive)

## COc1cc(NC(=O)CCSc2nc3ccc(Cl)cc3c(=O)n2Cc2ccccc2)cc(OC)c1OC
  growth: 93% (inactive)

## CC(C)(C)OC(=O)NCCc1ccc(N=C=S)cc1
  growth: 60.6% (inactive)

## COc1ccc(C2CC(c3ccc(N(C)C)cc3)=NN2c2ccc(S(N)(=O)=O)cc2)cc1 (stereo unspecified)
  growth: 57.6% (inactive)

## O=C1CCN(Cc2ccccc2)C(=S)N1
  growth: 110% (inactive)

## O=C(Nc1ccc2ncnc(Nc3ccc(Oc4cccc(F)c4)c(Cl)c3)c2c1)c1ccc(CN2CCOCC2)cc1
  growth: 18.8% (inactive)

## Cc1cc(C(=O)CCCC(=O)c2cc(C)c(O)c(C)c2)cc(C)c1O
  growth: -3.17% (active)

## Brc1ccc(-c2nc3ccccc3s2)cc1
  growth: 93% (inactive)

## CC(C(=O)O)N1C(N)=NNC1c1ccccc1O (stereo unspecified)
  growth: 104% (inactive)

## CN(C)c1ccc2cc(-c3nc4ccccc4s3)c(N)nc2c1
  growth: 56.9% (inactive)

## Cc1cc(C)c(C#N)c(SCC(=O)c2sc3c(C#N)c(C)cc(C)[n+]3c2[O-])n1
  growth: 4.32% (active)

## CCCCCCCCCC(=O)Oc1ccc(/C(=C(/C)Cc2cccc(OC)c2)c2ccc(OCCN(C)C)cc2)cc1
  growth: 103% (inactive)

## O=Nc1ccc(Nc2ccccc2)cc1
  growth: -8.9% (active)

## C[C@@H](c1ccc2c(c1)[nH]c1ccc(Cl)cc12)c1nc2ccccc2[nH]1
  growth: -3.2% (active)

## IP(CCCSc1n(Cc2ccc3ccccc3c2)c(-c2ccccc2)c(-c2ccccc2)[n+]1Cc1ccc2ccccc2c1)(c1ccccc1)(c1ccccc1)c1ccccc1
  growth: -21.5% (active)

## c1ccc2c(N3CCCCC3)ncnc2c1
  growth: 75.9% (inactive)

## CCCCCCCCCCCC[N+]1(CCCCCCCCCCCC)CCCC(C)C1 (stereo unspecified)
  growth: -89.7% (active)

## C[n+]1cccc(NC(=O)c2ccc3ccc4ccc(C(=O)Nc5ccc[n+](C)c5)nc4c3n2)c1
  growth: -15.9% (active)

## CS(=O)(=O)c1ccc(-c2nc3ccccn3c2/C=N/Nc2nc(-c3ccc(Cl)cc3)cs2)cc1
  growth: 94.2% (inactive)

## O=C(/C=C/C12c3ccccc3C(c3ccccc31)C1C(=O)N(c3ccccc3)C(=O)C12)c1ccccc1 (stereo unspecified)
  growth: 1.31% (active)

## CCN1/C(=C/C(C)=C/c2sc3ccc4ccccc4c3[n+]2CC)Sc2ccc3ccccc3c21
  growth: -87.4% (active)

## CCN(CC)C(CC(=O)c1ccccc1)C(=O)c1ccccc1 (stereo unspecified)
  growth: 56.1% (inactive)

## Cc1ccc(N=CNN=C(N)N)cc1
  growth: 100% (inactive)

## Cc1cc(C)n(Cc2cc(C(C)(C)C)cc(C(C)(C)C)c2)c(=O)c1C#N
  growth: 97.4% (inactive)

## O=c1[nH]nnc2c1ncn2C1OC(CO)C(O)C1O (stereo unspecified)
  growth: 40.1% (inactive)

## CSc1nc(NCCCNc2ccnc3cc(Cl)ccc23)cc(-c2ccccc2)n1
  growth: 11.3% (inactive)

## CCOC(=O)c1c(C(F)(F)F)n([O-])c2ccc(Cl)cc2[n+]1=O
  growth: -55.3% (active)

## O=C(Nc1ccc(Cl)c(Cl)c1)Nc1ccccc1O
  growth: 0.995% (active)

## O=C(NCCn1ccnc1)c1ccc(-c2nc3ccc4[nH]ncc4c3c3c2CCCC3)cc1
  growth: 10.1% (inactive)

## COc1ccc([C@H]2[C@H](O)C(=O)N2c2cc(OC)c(OC)c(OC)c2)cc1F
  growth: 26.4% (inactive)

## O=C(/C=C/c1ccccc1)n1c(-c2ccc(Cl)cc2)nc2ccccc21
  growth: -6.61% (active)

## Nc1ccccc1-c1ccn[nH]1
  growth: 101% (inactive)

## CC1OC(n2c3ccccc3c3c4c(c5c6ccccc6[nH]c5c32)C(=O)N(CCN[C@H]2CCC[C@@H]2N)C4=O)CC(O)C1O (stereo partly specified)
  growth: -20% (active)

## O=C(c1ccc(/C=C/c2n[nH]c3ccccc23)cc1)N1CCNCC1
  growth: 65.9% (inactive)

## O=C(/C=C/C(=O)c1ccccc1)c1ccccc1
  growth: 107% (inactive)

## CC[C@H](Nc1nc(N)nc(C)c1C#N)c1nc2cccc(CN(C)c3ncc(C(=O)NO)cn3)c2c(=O)n1-c1ccccc1
  growth: -11.3% (active)

## CC(C)(C)OC(=O)N1CCCN(CCNc2nccc(-c3c(-c4cccc(O)c4)nc4sccn34)n2)S1(=O)=O
  growth: 97.3% (inactive)

## CC1=C([Se]CC(OC(=O)[C@@H](CO)NC(=O)OC(C)(C)C)C(=O)NCCCCCC(=O)OCc2ccccc2)C(=O)c2ccccc2C1=O (stereo partly specified)
  growth: -83.7% (active)

## Cn1cc(-c2[nH]c3cc(NC(=O)[C@H](N)C4CCCCC4)cc4c3c2C=NNC4=O)cn1
  growth: -83.3% (active)

## CCN1C(=S)N(CC)C2C1NC(=S)N2/N=C/C=C/c1ccccc1 (stereo unspecified)
  growth: 2.3% (active)

## CS(=O)(=O)OC1CC(n2ccc(=O)[nH]c2=O)OC1COC(c1ccccc1)(c1ccccc1)c1ccccc1 (stereo unspecified)
  growth: 110% (inactive)

## O=S(=O)(NCCNc1cc(-c2cn(-c3ccccc3)nc2-c2cccc(O)c2)ccn1)c1ccc(F)cc1
  growth: -22.4% (active)

## CC/C=C\CCC/C=C1/C(=O)C=C[C@@H]1C/C=C\CCCC(=O)O
  growth: 76.1% (inactive)

## Cc1ccc(NC(=S)NNC(=S)Nc2ccc(C)cc2)cc1
  growth: 99.3% (inactive) and 34% (inactive)

## O=C(/C=C\c1ccco1)/C=C/c1ccco1
  growth: 102% (inactive)

## O=C(COc1ccc(-c2nc3ccccc3[nH]2)cc1)N=Nc1c(O)[nH]c2ccccc12
  growth: 34.5% (inactive)

## O=C(O)CCCCSCCCCC(=O)O
  growth: 95.3% (inactive)

## COc1ccc(C(=O)Nc2cccc(-c3cc(=O)c4c(OC)c(OC)c(OC)cc4o3)c2)cc1
  growth: 75.2% (inactive)

## COc1cc(/C=C/C(=O)c2c(C)oc3nc[nH]c(=O)c23)ccc1O
  growth: 113% (inactive)

## CC(=O)C1=C(O)C=C2Oc3c(C(=O)/C=C/c4cc(Cl)cc(Cl)c4)c(O)c(C)c(O)c3[C@]2(C)C1=O
  growth: -41.7% (active)

## Cc1nn(-c2cc(=O)[nH]c3ccc(Cl)cc23)c(N)c1C#N
  growth: 111% (inactive)

## O=C(/C=C/C12c3ccccc3C(c3ccccc31)C1C(=O)NC(=O)C12)c1ccco1 (stereo unspecified)
  growth: 21.8% (inactive)

## CN(C)c1ccc2nc3ccc(N)cc3[n+](-c3ccccc3)c2c1
  growth: -28.6% (active) and 20.2% (inactive)

## O=C(Nc1ccccc1)OCCc1ccccc1
  growth: 99.2% (inactive)

## Nc1nc(=O)n([C@H]2CC=C(CO)O2)cc1F
  growth: 106% (inactive)

## COc1ccc(-c2cc(-c3c(C)oc4cc5occc5c(OC)c4c3=O)nc(N)c2C#N)cc1OC
  growth: 76.2% (inactive)

## CC1OC(n2c3ccccc3c3c4c(c5c6ccccc6[nH]c5c32)C(=O)N(CCN2CCOCC2)C4=O)CC(O)C1O (stereo unspecified)
  growth: -10.8% (active)

## CCCCCCCCNC(=O)C(C)C
  growth: 85.4% (inactive)

## CC(C)(Sc1cc(C(C)(C)C)c(OC(=O)CCCC(=O)O)c(C(C)(C)C)c1)Sc1cc(C(C)(C)C)c(OC(=O)CCCC(=O)O)c(C(C)(C)C)c1
  growth: 54.1% (inactive)

## Nc1nc(N)c(C=Nc2ccc(Br)cc2)c(Nc2ccc(Br)cc2)n1
  growth: 109% (inactive)

## CCOc1cc2ncc(C#N)c(Nc3ccc(F)c(Cl)c3)c2cc1NC(=O)/C=C/CN(C)C
  growth: -43.9% (active)

## CCOc1ccc(-n2c(-c3cc(OC)c(OC)c(OC)c3)nnc2-c2ccc(OC)cc2N)cc1
  growth: 1.83% (active)

## COc1ccc(CN2C(=O)/C(=C\C(=O)c3ccc(OCCN4CCCCC4)cc3)c3ccccc32)cc1
  growth: 53.3% (inactive)

## COc1ccccc1NC(=O)N/C(N)=N/c1nc2ccccc2s1
  growth: 14.2% (inactive)

## CCC(=O)Sc1ccccc1C(=O)Nc1ccc(Cl)cc1
  growth: 27% (inactive)

## Cc1cccc(C(=O)O)n1
  growth: 111% (inactive)

## Cc1cc2c(cc1C)N(C(=O)CCl)CCN2C(=O)CCl
  growth: -76% (active)
